Screens: PubChem BioAssay, National Center for Advancing Translational Sciences (NCATS)
Most compounds without a hit are left out; they make up all but 2.2% or so of the library.
TDP43 rescue: TDP-43 toxicity inhibition in yeast; TDP-43 expressing yeast growth rescue, BacTiter-Glo, 24 h; actives 1.8% (n = 410,000); Potency, µM (titrated, usually from 46.1 µM), without a hit: at the highest dose growth rescue (activation), hits mostly activators; AID 652104; also: % of control where 0% means no effect; nearly all actives have a fitted effect of over 50% in size
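Luminescence from BacTiter-Glo reports growth of TDP-43-expressing yeast after 24 hr at 30 deg C with compound. Cells were raffinose-pregrown to mid-log, then seeded in galactose medium at OD600=0.02.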
FUS yeast rescue: FUS proteinopathy suppression in yeast; Potency, µM (top dose mostly 76.6 µM), hits mostly activators; actives 0.24% (n = 390,000); AID 1347120; S. cerevisiae FUS-expressing, growth rescue, OD600, 24 h;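 also: plate controls were DMSO vehicle for no effect and reference control for full effect; nearly all actives have a fitted effect of over 55% in size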
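Compound concentration series was pinned onto galactose-induced FUS-expressing yeast seeded at OD 0.005. Plates sat 24hr at 30C; absorbance at 600 nm gave growth. DMSO served as background control.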
Mito fusion yeast: mitochondrial division inhibition or fusion activation | actives 0.23% (n = 320,000) | AID 485298 | S. cerevisiae fusion-defective mutant growth rescue, CellTiterGlo 48 h | Potency, µM (highest dose often 46.1 µM), without a hit: top-dose growth rescue (activation), actives largely listed as activators; also: % of control where 0% means no effect; nearly all actives have a fitted effect of over 45% in size
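Growth-rescue viability read-out: after 48 h at the non-permissive 37C in glycerol/ethanol YPEG, yeast mitochondrial fusion mutants are measured by CellTiterGlo luminescence; compounds (23 nl pinned per well) restoring growth score as division inhibitors or fusion activators.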
ERG-DNA inh: inhibitors of human ERG Ets domain-DNA interaction. P11308. fluorescence polarization, His-ERG Ets domain / labelled DNA. Potency, µM (titrated, usually from 76.9 µM), for the others: at the highest dose FP activity, negative = inhibition, hits mostly inhibitors. actives 0.028% (n = 370,000); active = well fitted inhibition curve with a large enough effect in the polarisation, with a control signal flat; inconclusive = small, poorly fitted or top-dose-only effect, or effect the other way, or a change in a side signal; inactive = no such curve, though single readings can be large or run the other way; the % refers to the polarisation;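 also: polarization taken with two DNA probes labelled with fluorescein and Texas red; % of control where 0% means no effect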
Target sequence (P11308 whole entry, looked up, the tested form may be a part): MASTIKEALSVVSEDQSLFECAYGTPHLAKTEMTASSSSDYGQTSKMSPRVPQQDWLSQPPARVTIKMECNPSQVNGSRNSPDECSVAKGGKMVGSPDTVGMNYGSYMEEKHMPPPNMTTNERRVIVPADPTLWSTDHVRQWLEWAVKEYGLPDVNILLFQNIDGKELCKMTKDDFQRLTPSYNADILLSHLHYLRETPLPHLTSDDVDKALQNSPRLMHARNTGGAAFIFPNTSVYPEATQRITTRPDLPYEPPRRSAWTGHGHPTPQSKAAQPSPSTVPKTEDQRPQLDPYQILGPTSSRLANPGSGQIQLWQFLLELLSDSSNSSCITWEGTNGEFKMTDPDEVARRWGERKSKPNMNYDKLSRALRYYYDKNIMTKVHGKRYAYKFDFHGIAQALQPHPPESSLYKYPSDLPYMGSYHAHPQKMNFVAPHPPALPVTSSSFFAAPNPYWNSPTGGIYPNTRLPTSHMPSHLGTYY
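His-tagged ERG Ets domain (1 uM in the protein solution; 300mM KCl, 50mM Tris-HCl, 1mM EDTA, 1mM DTT, pH 7.5) received compound, then a probe mix of 5 nM fluorescein-DNA and 100nM Texas-615-DNA. Fluorescence polarization was read for both dyes.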
Abeta yeast res: A-beta toxicity reversal in yeast. yeast expressing A-beta42, growth rescue, OD600, 48 h; response scale: 0% DMSO, 100% iron-clioquinol control. Potency, µM (titrated, usually from 46.1 µM), actives largely listed as activators. actives 0.063% (n = 410,000); also: nearly all actives have a fitted effect of over 55% in size
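Yeast A-beta toxicity model in growth medium with pinned compounds, 48 h at 30 C; growth read as absorbance at 600 nm. Normalized to FeCl3/clioquinol equimolar mix (positive) and DMSO (negative).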
aSyn rescue: alpha-synuclein toxicity inhibition in yeast. Yeast expressing alpha-synuclein, growth rescue, BacTiter-Glo, 24 h. Potency, µM (series often up to 46.1 µM), for inactives: at the top dose growth rescue (activation), actives largely listed as activators. actives 0.14% (n = 370,000); also: % of control where 0% means no effect; nearly all actives have a fitted effect of over 65% in size
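Galactose-induced alpha-syn yeast (OD600=0.02, raffinose-pregrown) + pinned cpd, 24 hr, 30 deg C; growth by BacTiter-Glo luminescence. Growth restoration scores as activation.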
An asterisk follows results filed as active; [ ] = remark or other dose. Unless noted, calls follow the shape of the dose curve; as a rule, active = well fitted curve in the direction sought with a large enough effect; inconclusive = small, poorly fitted or top-dose-only effect, or another doubt; inactive = no such curve, though single readings can be large; an effect the other way counts as inactive or inconclusive. Potency is read from the fitted curve at half-maximal effect.

CC(=O)c1cccc(NC(=O)CN(c2cc(C)cc(C)c2)S(=O)(=O)c2c(C)noc2C)c1 was read as TDP43 rescue 13%, FUS yeast rescue inconclusive, ERG-DNA inh inconclusive and Abeta yeast res inactive.
`O=C(/C=C/c1ccco1)NC(=S)NNC(=O)c1ccco1` gave TDP43 rescue inconclusive, FUS yeast rescue inactive, Mito fusion yeast -10%, Abeta yeast res inconclusive and aSyn rescue 11µM*.
COc1ccc2c(C)cc(SCn3nnc4ccccc4c3=O)nc2c1 was read as TDP43 rescue 7%, FUS yeast rescue inactive, Mito fusion yeast 1%, ERG-DNA inh -21%, Abeta yeast res inactive and aSyn rescue 3.5µM*.
Screening CC(C)N(C(=O)[C@H]1C[C@H](CC(=O)NCc2cccc(C(F)(F)F)c2)C(=O)N2CCc3c([nH]c4ccc(Cl)cc34)[C@]12C)C(C)C returned TDP43 rescue 35µM*, FUS yeast rescue inactive, ERG-DNA inh -1%, Abeta yeast res inactive and aSyn rescue inconclusive.
For O=C(CS(=O)c1ccc(C(F)(F)F)cc1[N+](=O)[O-])Oc1ccccc1 (configuration not stated) the results were TDP43 rescue 22µM*, FUS yeast rescue inactive, Mito fusion yeast 4%, ERG-DNA inh -1%, Abeta yeast res inactive and aSyn rescue -16%.
Screening COc1cc(C(CC(=O)Nc2cc(C)ccc2C)N2Cc3ccccc3C2=O)cc(OC)c1OC (configuration not stated) returned TDP43 rescue 14%, FUS yeast rescue inactive, ERG-DNA inh -3%, Abeta yeast res inactive and aSyn rescue 0%.
`CCOc1ccc(-n2c(SCC(=O)Nc3cccc(Cl)c3)nc3c(oc4ccccc43)c2=O)cc1` gave TDP43 rescue 25%, FUS yeast rescue inactive, ERG-DNA inh 1% and Abeta yeast res inactive.
Cc1nc2ccc(NC(=O)c3ccccc3)cc2s1 was read as TDP43 rescue -16%, FUS yeast rescue inactive, Mito fusion yeast -3%, ERG-DNA inh -2%, Abeta yeast res inactive and aSyn rescue -11%.
COc1ccc(Cl)cc1NC(=O)COC(=O)C1CCCCC1 was read as TDP43 rescue 13µM*, FUS yeast rescue inactive, Mito fusion yeast 23%, ERG-DNA inh 17%, Abeta yeast res inconclusive and aSyn rescue 1%[1.84 µM].
O=C(Nc1nnc(C2CC2)o1)c1ccc(S(=O)(=O)N2CCc3ccccc3C2)cc1 was read as TDP43 rescue 16µM*, FUS yeast rescue inactive, Mito fusion yeast -5%, ERG-DNA inh -14%, Abeta yeast res inactive and aSyn rescue 18µM*.
For C=Cc1ccc(Cn2c(C)c(C(=O)NCc3ccc4c(c3)OCO4)sc2=O)cc1 the results were TDP43 rescue 22µM*, FUS yeast rescue inactive, Abeta yeast res inconclusive and aSyn rescue 8%.
Cc1ccc(C(=O)/C=C/c2ccc(-c3ccc(C)cc3)o2)cc1 was read as TDP43 rescue -25%, FUS yeast rescue 14µM*, Mito fusion yeast 2%, ERG-DNA inh 10%, Abeta yeast res inactive and aSyn rescue 23%.
Screening Cc1ccccc1Cn1c(-c2cccs2)nc2ccccc21 returned TDP43 rescue inconclusive, FUS yeast rescue inactive, ERG-DNA inh -1% and Abeta yeast res inactive.
For C#CCOc1ccc2c(C)cc(=O)oc2c1 the results were TDP43 rescue 20µM*, FUS yeast rescue inactive, Mito fusion yeast -7%, ERG-DNA inh 2%, Abeta yeast res inactive and aSyn rescue 0%.
For O=C(CSc1nccn1-c1ccc(Cl)cc1)Nc1cccc2ccccc12 the results were TDP43 rescue 11µM*, FUS yeast rescue inactive, ERG-DNA inh 2% and Abeta yeast res inactive.
Screening CCc1ccccc1NC(=O)CSc1ncc(S(=O)(=O)c2ccccc2)c(=O)[nH]1 returned TDP43 rescue 7%, FUS yeast rescue inactive, ERG-DNA inh -3%, Abeta yeast res inactive and aSyn rescue 4µM*.
COCOCCn1cc(CN2CCS(=O)(=O)N(Cc3ccc(-c4ccc(Cl)cc4)cc3)C(C(C)C)C2=O)nn1 (configuration not stated) was read as TDP43 rescue 18%, FUS yeast rescue inactive, Abeta yeast res inactive and aSyn rescue 4%.
`Cc1ccccc1NC(=O)c1c(C)nn(-c2ccccc2)c1Cl` gave TDP43 rescue inconclusive, FUS yeast rescue inactive, Mito fusion yeast 0%, ERG-DNA inh -5%, Abeta yeast res inactive and aSyn rescue 0%.
For Cc1ccc(NC(=O)c2nnn(CC(=O)Nc3ccc4c(c3)OCO4)c2N)cc1C the results were TDP43 rescue 1%, FUS yeast rescue inactive, Mito fusion yeast -6%, ERG-DNA inh -6%, Abeta yeast res inactive and aSyn rescue 13%.
For COc1ccc2nc3oc(C(=O)N4CCCCC4)cc3cc2c1 the results were TDP43 rescue inconclusive, FUS yeast rescue inactive, Mito fusion yeast 4%, ERG-DNA inh 9%, Abeta yeast res inactive and aSyn rescue -6%.
For Cc1cccc(N2CCN(C(=O)CSc3ccsc3[N+](=O)[O-])CC2C)c1 (configuration not stated) the results were TDP43 rescue 18µM*, FUS yeast rescue inactive, Mito fusion yeast 20%, ERG-DNA inh -1%, Abeta yeast res inconclusive and aSyn rescue 9%.
`CCOC(=O)CSc1nnc2n(-c3ccccc3)c(=O)c3c4c(sc3n12)COC(C(C)C)C4` (configuration not stated) gave TDP43 rescue inconclusive, FUS yeast rescue inactive, ERG-DNA inh -1% and Abeta yeast res inactive.
For CCOC(=O)c1cc(CC)sc1NC(=O)COc1ccccc1C the results were TDP43 rescue 17%, FUS yeast rescue inactive, ERG-DNA inh 5% and Abeta yeast res inactive.
CC[C@@H]1Cc2[nH][nH]c(=O)c2[C@@H](c2ccc(Cl)cc2)O1 was read as TDP43 rescue 16µM*, FUS yeast rescue inactive, Abeta yeast res inactive and aSyn rescue 2%.
Screening COc1ccc([C@H]2CC(=O)C=C(c3ccc(Cl)c(C(F)(F)F)c3)C2)cc1OC returned TDP43 rescue 16µM*, FUS yeast rescue inconclusive, Mito fusion yeast 4%, ERG-DNA inh -2%, Abeta yeast res inactive and aSyn rescue 0%.
CCNc1nc(N2CCCCC2)nc(-n2nnc(C(=O)OCC)c2C)n1 was read as TDP43 rescue 18µM*, FUS yeast rescue inactive, Mito fusion yeast 20%, ERG-DNA inh -6%, Abeta yeast res inactive and aSyn rescue 0%.
For CCN(CC)CC#CCC(O)(c1ccccc1)C1CCCCC1 (configuration not stated) the results were TDP43 rescue -7%, FUS yeast rescue inactive, Mito fusion yeast -4%, ERG-DNA inh 0%, Abeta yeast res inactive and aSyn rescue 0%.
